Results taken from PubChem BioAssay (NCI).
This is part of a sample that, as a whole, favours compounds with a hit. Of some 83,000 tested, about 20% had one in any assay.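 Values shown are percent growth following 48 h exposure of cells in 96-well plates to a single concentration of compound; below 10 was considered active.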 Unmarked numbers belong to inactive results. The source made the active and inactive calls.

Experiments:
Assay in all cases: NCI-60 one-dose screen, 48 h (100 = growth as untreated, 0 = no growth, -100 = all killed)
Settings in all cases: 10 µM
[1] = test system: NCI-H23 lung
[2] = test system: NCI-H226 lung
[3] = test system: NCI-H322M lung
[4] = test system: HOP-62 NSCLC
[5] = test system: NCI-H460 lung
[6] = test system: HOP-92 NSCLC
[7] = test system: NCI-H522 lung
[8] = test system: A549/ATCC NSCLC
[9] = test system: 786-0 renal
[10] = test system: COLO 205 colon
[11] = test system: DU-145 prostate
[12] = test system: K-562 leukemia
[13] = test system: MALME-3M melanoma
[14] = test system: MDA-MB-231 breast
[15] = test system: RXF 393 renal
[16] = test system: SF-268 CNS
[17] = test system: SF-295 CNS
[18] = test system: SF-539 CNS
[19] = test system: UACC-257 melanoma
[20] = test system: M14 melanoma

| SMILES | growth [1] | growth [2] | growth [3] | growth [4] | growth [5] | growth [6] | growth [7] | growth [8] | growth [9] | growth [10] | growth [11] | growth [12] | growth [13] | growth [14] | growth [15] | growth [16] | growth [17] | growth [18] | growth [19] | growth [20] |
| --- | --- | --- | --- | --- | --- | --- | --- | --- | --- | --- | --- | --- | --- | --- | --- | --- | --- | --- | --- | --- |
| FC(F)(F)c1ccc(-c2ncc(-c3ccc(C(F)(F)F)cc3)c(NCc3cc(C(F)(F)F)cc(C(F)(F)F)c3)n2)cc1 | 39.3% | 46.7% | 90.9% | 62.6% | 38.5% | -6.55% (active) | 43.3% | 65.7% | 53.9% | 74.9% | 69.6% | 44.4% | 75.4% | 72.5% | 66.6% | 69.3% | 9.91% (active) | 86.7% | 87.9% | 73.8% |
| Cc1ccc(C2C=C(c3ccc(Cl)cc3)N=C3SC=CN32)c(Br)c1 (stereo not given) | 85% | 55.5% | 85.5% | 96.5% | 84.4% | 80.6% | 80.7% | 86.3% | 93.1% | 91.1% | 89.1% | 44.9% | 87.3% | 90% | 71.7% | 92% | 96.1% | 89.7% | 103% | 94.4% |
| Cc1ccc2oc(=O)cc(/C(=C3/C=CC=N3)c3ccc[nH]3)c2c1 | 9.51% (active) | -7.14% (active) | 25.4% | -11.3% (active) | -2.31% (active) | 7.28% (active) | -33.2% (active) | -21% (active) | 3.15% (active) | -53.6% (active) | 0.492% (active) | -0.946% (active) | 25.6% | -6.98% (active) | -21.7% (active) | 12.7% | -23.9% (active) | -33.6% (active) | 6.21% (active) | -7.95% (active) |
| O=C(COCc1c(-c2ccccc2)no[n+]1[O-])Nc1nc(-c2ccc(Cl)cc2)cs1 | 93.6% | 90.4% | 104% | 96.5% | 106% | 86.8% | 81.1% | 105% | 120% | 113% | 109% | 108% | 97.8% | 99.9% | 112% | 97.9% | 101% | 109% | 96.5% | 108% |
| CCOC(=O)[C@@H](Cc1ccccc1)NC(=O)c1[nH]c2ccc(Cl)cc2c(=O)c1C | 99.7% | 107% | 97.7% | 92.3% | 103% | 100% | 71.8% | 84.1% | 97.4% | 111% | 113% | 86.5% | 107% | 106% | 98.5% | 99.7% | 97.4% | 101% | 81.7% | 97.1% |
| O=C1/C(=C/c2ccc([N+](=O)[O-])s2)Oc2ccc(Cl)cc21 | -35.5% (active) | -56.8% (active) | -43% (active) | -6.59% (active) | -48.8% (active) | -71% (active) | -70.3% (active) | -26.5% (active) | -17.3% (active) | -69.6% (active) | -73.5% (active) | -11.2% (active) | -56.8% (active) | -57% (active) | -63.9% (active) | -57.9% (active) | -16.2% (active) | -91.3% (active) | -54.5% (active) | -44.4% (active) |
| O=C(OCc1ncc(-c2ccc(C(F)(F)F)cc2)c(NC2CCCCCC2)n1)c1c(F)c(F)c(F)c(F)c1F | 63.1% | 77.7% | 87.6% | 83.5% | 63.5% | 6.29% (active) | 38.4% | 48.9% | 74.3% | 59.2% | 77.2% | 31.9% | -14.4% (active) | 81.4% | 64.3% | 72.5% | 24.5% | 96.3% | 34.9% | 43.7% |
| Cc1cc2cc3c(=O)[nH]c(=O)cc-3n(CC(O)C(O)C(O)CO)c2cc1C (stereo not given) | 106% | 110% | 119% | 81.1% | 101% | 111% | 96.2% | 97.8% | 103% | 93.1% | 95.5% | 108% | 104% | 109% | 115% | 108% | 97.6% | 107% | 110% | 107% |
| CCCCCCCCCCCCCCCCCBr | 106% | 94.9% | 94.6% | 104% | 106% | 98.8% | 98.4% | 108% | 104% | 106% | 113% | 97.4% | 108% | 112% | 109% | 109% | 97% | 99.5% | 102% | 109% |
| CCc1ccc(-c2nnc(COc3ccc(-c4nc5ccccc5[nH]4)cc3OC)o2)cc1 | 72.4% | 81.4% | 96.9% | 83.2% | 45.5% | 79% | 91.6% | 60.3% | 22.3% | 64.4% | 48.1% | 33% | 47.6% | 10.5% | 68.7% | 52.8% | 79.3% | 6.55% (active) | 88.7% | 56.5% |
| Cc1ccc(C)c(S(=O)(=O)NC2c3ccccc3Oc3ccccc32)c1 | 98% | 90.3% | 88.3% | 96.1% | 105% | 59.6% | 31.6% | 96.7% | 88% | 99.2% | 112% | 90% | 93.2% | 95.2% | 91.3% | 95% | 98.1% | 97.3% | 109% | 101% |
| CCOC(=O)/C(C#N)=C(/C)C1CC1 | 109% | 95.7% | 112% | 98.5% | 104% | 86% | 110% | 99.7% | 103% | 108% | 108% | 117% | 109% | 117% | 94.9% | 107% | 113% | 96.8% | 103% | 109% |
| COc1cc2nc(Sc3sc(N)nc3C)n(-c3ccc(Oc4ccccc4)cc3)c(=O)c2cc1OC | 90.6% | 89.7% | 123% | 110% | 99.5% | 79.5% | 83.7% | 83.3% | 80% | 76% | 98.3% | 78.6% | 98.3% | 90.1% | 85.9% | 102% | 85.4% | 81.3% | 89.7% | 81.6% |
| CC(CNC(Cc1ccccc1)c1ccccc1)NC(Cc1ccccc1)c1ccccc1 (stereo not given) | 30.3% | 34.8% | 77.7% | 39.9% | 8.03% (active) | -0.172% (active) | 9.37% (active) | 46.8% | 50.2% | 9.3% (active) | 21.4% | 8.06% (active) | 45% | 17.4% | 43.7% | 53.5% | 61.2% | 52.7% | 76.9% | 30.4% |
| COc1ccc(C2C=C(c3ccc(Cl)cc3)N=C3SC=CN32)c(Br)c1 (stereo not given) | 71.6% | 81.4% | 112% | 87.3% | 76.7% | 76.2% | 65.5% | 56.8% | 89.6% | 70.4% | 97% | 66.1% | 106% | 47.7% | 69.8% | 71.2% | 55.6% | 91.1% | 83.2% | 78.6% |
